A number with no mark means an inactive call. Active and inactive are the calls of the source.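 The calls were made as follows, unless noted: active = fluorescence slope higher than the sample average by over 3 SD (cut at about -0.22 in these data, passing the limit was not always enough); inactive = the rest.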
These molecules were tested against Voltage-gated potassium channel subunit beta-2 (Rattus norvegicus) (UniProt P62483) (assay: inhibitors of rat Kvbeta2 reductase activity – biochemical, NADPH fluorescence, primary screen (AID 622;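 also: slope of raw intensity against log time taken from 70 to 1610 s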)). Conditions: recombinant KvBeta, 4-cyanobenzaldehyde reduction, at 10 µM, stronger effect = higher value.
Sequence of Voltage-gated potassium channel subunit beta-2 (Rattus norvegicus) (P62483 whole entry, looked up): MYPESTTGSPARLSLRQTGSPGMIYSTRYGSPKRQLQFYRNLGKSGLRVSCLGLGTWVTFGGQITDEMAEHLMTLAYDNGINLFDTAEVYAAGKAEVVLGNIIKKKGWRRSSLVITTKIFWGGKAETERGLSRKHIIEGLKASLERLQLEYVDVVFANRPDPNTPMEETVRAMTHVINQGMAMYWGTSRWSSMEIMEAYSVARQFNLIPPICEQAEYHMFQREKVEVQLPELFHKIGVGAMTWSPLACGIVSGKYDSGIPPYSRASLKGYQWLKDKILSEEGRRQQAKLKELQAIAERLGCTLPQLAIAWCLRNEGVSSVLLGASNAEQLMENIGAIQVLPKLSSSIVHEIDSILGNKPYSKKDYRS
Molecule `O=C(Cn1nc(Cc2ccncc2)c2ccccc2c1=O)N1CCN(C(=O)c2ccco2)CC1` has a fluorescence slope of -0.58.
In the case of `O=C(CSc1nnnn1-c1ccc2c(c1)OCO2)NCc1cccs1`, the fluorescence slope was -0.447.
`Cc1occc1-c1nnc(SCC(=O)c2ccc(F)cc2)n1Cc1ccco1` showed a fluorescence slope of -0.393.
`CC(C)(C)NC(=O)C(c1ccco1)N(C(=O)Cn1nnc(-c2ccc(F)cc2)n1)c1ccccc1F` (stereo not given) was tested, and the fluorescence slope was -0.56.
`CCOC(=O)C(CC)Sc1nc2c(c(=O)[nH]c(=O)n2C)n1C/C=C(/C)Cl` (stereo not given) showed a fluorescence slope of -0.601.
`CCN1CCN(C(=O)Cn2ncc3ccsc3c2=O)CC1` showed a fluorescence slope of -0.571.
With `Cc1cc(N2CCOCC2)nc2ccc(NC(=O)C3CCC(C)CC3)cc12` (stereo not given) the fluorescence slope was -0.549.
`O=C(Nc1cccc(F)c1)C1C2C=CC3(CN(CCCN4CCOCC4)C(=O)C13)O2` (stereo not given) was tested, and the fluorescence slope was -0.548.
In the case of `C=CCn1c(=O)n(CCOC)c(=O)c2sc3ccccc3c21`, the fluorescence slope was -0.566.
Molecule `Cc1ccc(C(=O)CSc2n[nH]c(-c3ccco3)n2)cc1C` has a fluorescence slope of -0.479.
`Cc1ccc(-c2cn3nc(C)c(C)nc3n2)cc1` was tested, and the fluorescence slope was -0.007 (active).
`O=C(NCCO)c1cc2ccccc2cc1O` was tested, and the fluorescence slope was -0.47.
With `CCOCCCNC(=O)CS(=O)(=O)Cc1nc(-c2cccc(OC)c2)oc1C` the fluorescence slope was -0.596.
For `COc1ccccc1Cn1nnc2c(=O)[nH]c(C3CCN(C(=O)c4ccccc4Cl)CC3)nc21`, the fluorescence slope was -0.624.
`CCCCc1n[nH]c2c1C(=O)CC(C)(C)C2` was tested, and the fluorescence slope was -0.449.
`Cc1ccc(NC(=O)c2ccco2)c(NC(=O)c2cccs2)c1` gave a fluorescence slope of -0.375.
Molecule `COc1ccc(NC(=O)CN2CCCCC2)cc1` has a fluorescence slope of -0.414.
Molecule `CCCCP(=O)(CCCC)c1ccccc1C(=O)O` has a fluorescence slope of -0.421.
In the case of `c1ccc2c(c1)CNc1ccccc1C2`, the fluorescence slope was -0.517.
`Cc1ccc(NC2=NC3(CCCCC3)N=C(N)N2)c(C)c1` showed a fluorescence slope of -0.598.
For `CCCOC(=O)c1ccc(-c2c(C)noc2-c2ccc(OC)cc2O)o1`, the fluorescence slope was -0.495.
`CCOC(=O)C1CCN(Cc2ccc(OC)c(C)c2OC)CC1` showed a fluorescence slope of -0.539.
With `CC1CCCC(C)N1C(=O)CSc1nnc(-c2cccs2)o1` (stereo not given) the fluorescence slope was -0.382.
`Cc1nc2ccccc2c2oc(C(=O)NCC3COc4ccccc4O3)cc12` (stereo not given) gave a fluorescence slope of -0.569.
`O=C(c1ccccc1-c1nc(-c2ccccc2)no1)N1CCCC1` gave a fluorescence slope of -0.534.
Molecule `COc1ccc(OC)c(C(C)NC=O)c1` (stereo not given) has a fluorescence slope of -0.449.
Molecule `CCSc1ccccc1C(=O)Nc1cccc(OC)c1` has a fluorescence slope of -0.539.
Molecule `O=S(=O)(NCc1ccc(Cl)cc1)c1cnc[nH]1` has a fluorescence slope of -0.538.
In the case of `Cc1ccc2oc(=O)c3cnn(CC(=O)NCCC(C)C)c3c2c1`, the fluorescence slope was -0.602.
Molecule `CCOC(=O)N1CCN(S(=O)(=O)c2ccc(OCC)c(C)c2)CC1` has a fluorescence slope of -0.625.
Work on `Cc1cc(C(F)(F)F)nn1Cc1ccc(C(=O)NCc2ccco2)o1` yielded a fluorescence slope of -0.568.
For `CC(=O)c1c(C)oc2ccc(NS(=O)(=O)c3ccc(O)c(C(=O)O)c3)cc12`, the fluorescence slope was -0.576.
For `Cc1ccc(S(=O)(=O)NC(=O)c2cc(C)n(CCCn3ccnc3)c2C)cc1`, the fluorescence slope was -0.596.
Molecule `CC(C)(O)C1=NOC(c2ccccc2)C1` (stereo not given) has a fluorescence slope of -0.411.
In the case of `Cc1ccc(C(C(=O)NC2CCCCC2)N(C(=O)c2csnn2)C2CCCC2)o1` (stereo not given), the fluorescence slope was -0.547.
In the case of `COCCNC(=O)CC(NS(=O)(=O)c1ccc(NC(C)=O)cc1)C(C)C` (stereo not given), the fluorescence slope was -0.397.
Molecule `COc1ccccc1CN1CC(C(=O)NCc2cccnc2)CC1=O` (stereo not given) has a fluorescence slope of -0.502.
`O=C(NC1=NCCS1)NC12CC3CC(CC(C3)C1)C2` showed a fluorescence slope of -0.598.
Molecule `CCc1nnc(NC(=O)C2CC(=O)N(Cc3ccco3)C2)s1` (stereo not given) has a fluorescence slope of -0.507.
For `Cc1ccc2c(c1)nnn2C1CCN(C(=O)NC23CC4CC(CC(C4)C2)C3)CC1`, the fluorescence slope was -0.423.

The molecules below were run against Voltage-gated potassium channel subunit beta-2 (Rattus norvegicus) (UniProt P62483) (assay: enhancers of rat Kvbeta2 NADPH turnover – biochemical, NADPH fluorescence, primary screen (AID 623;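 active = NADPH fluorescence slope more negative than the mean of all samples by about 3 SD, 99.7% confidence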;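 also: fluorescence intensity change per second fitted from 20 to 320 s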)). Conditions: Recombinant KvBeta, NADPH fluorescence decrease slope, 10 min; at 10 µM; stronger effect = lower value.
In the case of `O=C(Cn1nc(Cc2ccncc2)c2ccccc2c1=O)N1CCN(C(=O)c2ccco2)CC1`, the NADPH fluorescence slope was -2.7e-05.
`O=C(CSc1nnnn1-c1ccc2c(c1)OCO2)NCc1cccs1` showed an NADPH fluorescence slope of 9.8e-06.
`Cc1occc1-c1nnc(SCC(=O)c2ccc(F)cc2)n1Cc1ccco1` was tested, and the NADPH fluorescence slope was 2e-06.
`CC(C)(C)NC(=O)C(c1ccco1)N(C(=O)Cn1nnc(-c2ccc(F)cc2)n1)c1ccccc1F` (stereo not given) showed an NADPH fluorescence slope of -6.1e-05.
`CCOC(=O)C(CC)Sc1nc2c(c(=O)[nH]c(=O)n2C)n1C/C=C(/C)Cl` (stereo not given) was tested, and the NADPH fluorescence slope was -6.7e-05.
`CCN1CCN(C(=O)Cn2ncc3ccsc3c2=O)CC1` was tested, and the NADPH fluorescence slope was -8e-06.
Work on `Cc1cc(N2CCOCC2)nc2ccc(NC(=O)C3CCC(C)CC3)cc12` (stereo not given) yielded an NADPH fluorescence slope of 1.5e-05.
Molecule `O=C(Nc1cccc(F)c1)C1C2C=CC3(CN(CCCN4CCOCC4)C(=O)C13)O2` (stereo not given) has an NADPH fluorescence slope of -3.3e-05.
For `C=CCn1c(=O)n(CCOC)c(=O)c2sc3ccccc3c21`, the NADPH fluorescence slope was -3.7e-05.
With `Cc1ccc(C(=O)CSc2n[nH]c(-c3ccco3)n2)cc1C` the NADPH fluorescence slope was 1.8e-05.
In the case of `Cc1ccc(-c2cn3nc(C)c(C)nc3n2)cc1`, the NADPH fluorescence slope was -3.4e-06.
Work on `O=C(NCCO)c1cc2ccccc2cc1O` yielded an NADPH fluorescence slope of -2.1e-05.
Molecule `CCOCCCNC(=O)CS(=O)(=O)Cc1nc(-c2cccc(OC)c2)oc1C` has an NADPH fluorescence slope of 4.7e-07.
`COc1ccccc1Cn1nnc2c(=O)[nH]c(C3CCN(C(=O)c4ccccc4Cl)CC3)nc21` showed an NADPH fluorescence slope of -1.1e-05.
Work on `CCCCc1n[nH]c2c1C(=O)CC(C)(C)C2` yielded an NADPH fluorescence slope of -4.7e-05.
`Cc1ccc(NC(=O)c2ccco2)c(NC(=O)c2cccs2)c1` was tested, and the NADPH fluorescence slope was 2e-06.
`COc1ccc(NC(=O)CN2CCCCC2)cc1` gave an NADPH fluorescence slope of -2.7e-05.
`CCCCP(=O)(CCCC)c1ccccc1C(=O)O` was tested, and the NADPH fluorescence slope was -9.2e-05.
Work on `c1ccc2c(c1)CNc1ccccc1C2` yielded an NADPH fluorescence slope of 2.1e-06.
Work on `Cc1ccc(NC2=NC3(CCCCC3)N=C(N)N2)c(C)c1` yielded an NADPH fluorescence slope of -4.3e-05.
Molecule `CCCOC(=O)c1ccc(-c2c(C)noc2-c2ccc(OC)cc2O)o1` has an NADPH fluorescence slope of -3.7e-05.
For `CCOC(=O)C1CCN(Cc2ccc(OC)c(C)c2OC)CC1`, the NADPH fluorescence slope was -2.1e-05.
`CC1CCCC(C)N1C(=O)CSc1nnc(-c2cccs2)o1` (stereo not given) gave an NADPH fluorescence slope of -5.4e-05.
`Cc1nc2ccccc2c2oc(C(=O)NCC3COc4ccccc4O3)cc12` (stereo not given) was tested, and the NADPH fluorescence slope was -1.4e-05.
In the case of `O=C(c1ccccc1-c1nc(-c2ccccc2)no1)N1CCCC1`, the NADPH fluorescence slope was -2.8e-05.
Work on `COc1ccc(OC)c(C(C)NC=O)c1` (stereo not given) yielded an NADPH fluorescence slope of 1.3e-05.
`CCSc1ccccc1C(=O)Nc1cccc(OC)c1` was tested, and the NADPH fluorescence slope was -8.4e-05.
`O=S(=O)(NCc1ccc(Cl)cc1)c1cnc[nH]1` showed an NADPH fluorescence slope of -2e-05.
For `Cc1ccc2oc(=O)c3cnn(CC(=O)NCCC(C)C)c3c2c1`, the NADPH fluorescence slope was -2.9e-05.
Work on `CCOC(=O)N1CCN(S(=O)(=O)c2ccc(OCC)c(C)c2)CC1` yielded an NADPH fluorescence slope of -3.8e-06.
Work on `Cc1cc(C(F)(F)F)nn1Cc1ccc(C(=O)NCc2ccco2)o1` yielded an NADPH fluorescence slope of -2.7e-05.
`CC(=O)c1c(C)oc2ccc(NS(=O)(=O)c3ccc(O)c(C(=O)O)c3)cc12` was tested, and the NADPH fluorescence slope was -2.5e-05.
In the case of `Cc1ccc(S(=O)(=O)NC(=O)c2cc(C)n(CCCn3ccnc3)c2C)cc1`, the NADPH fluorescence slope was -2.4e-05.
In the case of `CC(C)(O)C1=NOC(c2ccccc2)C1` (stereo not given), the NADPH fluorescence slope was 1.7e-07.
`Cc1ccc(C(C(=O)NC2CCCCC2)N(C(=O)c2csnn2)C2CCCC2)o1` (stereo not given) was tested, and the NADPH fluorescence slope was 1.5e-05.
With `COCCNC(=O)CC(NS(=O)(=O)c1ccc(NC(C)=O)cc1)C(C)C` (stereo not given) the NADPH fluorescence slope was -7.5e-05.
For `COc1ccccc1CN1CC(C(=O)NCc2cccnc2)CC1=O` (stereo not given), the NADPH fluorescence slope was -2.4e-05.
Molecule `O=C(NC1=NCCS1)NC12CC3CC(CC(C3)C1)C2` has an NADPH fluorescence slope of -3.4e-05.
`CCc1nnc(NC(=O)C2CC(=O)N(Cc3ccco3)C2)s1` (stereo not given) was tested, and the NADPH fluorescence slope was -6.1e-05.
`Cc1ccc2c(c1)nnn2C1CCN(C(=O)NC23CC4CC(CC(C4)C2)C3)CC1` gave an NADPH fluorescence slope of -4e-05.

Source: PubChem BioAssay
